High-throughput results (PubChem)
Only some compounds are listed: those with a hit (about 4.4% of all), similar ones and a draw of the others.
TIM10 inh: TIM10 yeast growth inhibition | S. cerevisiae TIM10 strain growth, BacTiter-Glo luminescence, 24 h | inhibition, % at 10 µM | 1.4% of 330,000 active | AID 463195;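 active means inhibition of 40% or more at the single tested concentration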;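 further: wild-type TIM10 isogenic control strain grown at permissive 25 °C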
PfHsp90 set2: inhibits growth of yeast expressing Plasmodium falciparum Hsp90. AID 504621. inhibition, % at 9.4 µM. 0.32% of 310,000 active. S. cerevisiae expressing PfHsp90, BacTiter-Glo ATP, 48 h; yeast lacking PDR1 and PDR3 efflux regulators;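 active means every replicate shows inhibition above about 80%, whatever the replicate mean, limit read from the data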;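 further: 0% = DMSO neutral controls and 100% = 20 µM radicicol positive controls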
Mot1-301 SUMO: inhibitors of SUMOylation pathway: yeast Mot1-301 growth rescue | S. cerevisiae Mot1-301 growth rescue, ATP luminescence, 38.5C; percent above DMSO median, 100 means doubled | AID 2716 | 1% of 320,000 active | growth rescue, % at 18.8 µM;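 active means every valid replicate shows activation above 250% relative to neutral control wells; inactive means the rest, any valid replicate at or below 250%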;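 further: OY570 slx delta 5 strain wells were the positive control but not used for scaling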
tim23-1 inh: tim23-1 yeast growth inhibition; S. cerevisiae tim23-1 growth, BacTiter-Glo luminescence, 24 h; AID 463212; 1.3% of 330,000 active; inhibition, % at 20 µM;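 active means growth inhibition of the mutant yeast at or above 50%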;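 further: temperature-sensitive mutant grown at 25 °C; plate controls were DMSO-treated mutant yeast for no effect and medium wells lacking yeast for full effect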
tim10-1 inh: tim10-1 yeast growth inhibition; S. cerevisiae tim10-1 ts strain growth, BacTiter-Glo, 24 h; inhibition, % at 20 µM; 2.2% of 330,000 active;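 active means inhibition of at least 40%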;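 further: mutant grown at 25 °C; 0% = DMSO wells with yeast and 100% = wells holding no yeast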
TIM10 conf: confirmation of TIM10 yeast growth inhibitors; shares compounds with TIM10 inh; S. cerevisiae tim10 strain growth, BacTiter-Glo luminescence, 24 h; inhibition, % at 10 µM; 63% of 4,600 active;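 active means inhibition of yeast growth at or above a set limit in either of two replicates at 10 µM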;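 further: this counterscreen used the strain with wild-type TIM10; 0% = yeast with DMSO and 100% = medium wells lacking yeast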
* marks the source's active call; other numbers are inactive results; · = no result shown.

SMILES	TIM10 inh	PfHsp90 set2	Mot1-301 SUMO	tim23-1 inh	tim10-1 inh	TIM10 conf
COc1ccc(-c2cc(C(=O)N3CCN(c4ccccc4)CC3)no2)cc1OC	41.9*	·	-15.0	-4.0	22.6	19.8
COC(=O)c1ccc(NC(=S)N2CCN(Cc3ccc(Cl)cc3)CC2)cc1	49.3*	-13.7	9.8	38.7	37.5	36.1*
Cc1ccc(NC(NC(=O)c2cccs2)C(Cl)(Cl)Cl)cc1 (stereo unspecified)	49.6*	-4.5	18.0	32.2	35.0	38.5*
COCCOC(=O)C1=C(C)NC(=O)NC1c1cccc2ccccc12 (stereo unspecified)	50.7*	-0.1	-11.2	3.5	1.7	-7.5
O=C(Nc1ccccn1)c1ccc2c(=O)n3c(nc2c1)CCCCC3	51.5*	-10.5	-18.7	48.2	14.1	35.4*
Cc1ccc(C(=O)NCC2(c3ccccc3)CCCC2)cc1	16.1	7.8	111.4	18.1	13.6	·
Cc1ccccc1-n1c(SCC(=O)c2c(N)n(C3CC3)c(=O)[nH]c2=O)nnc1N1CCOCC1	-1.0	11.1	-18.8	9.4	-7.4	·
CC(C)CCn1c(N2CCN(c3cccc(Cl)c3)CC2)nc2c1c(=O)[nH]c(=O)n2C	40.8*	-18.2	-4.3	21.3	27.2	-8.2
COc1cc(C(=S)N2CCN(c3cccc(Cl)c3)CC2)ccc1O	41.4*	-31.5	·	40.1	24.2	46.2*
COCCCNC(=O)CC1C[C@H](C(=O)N2CCCCC2)[C@@]2(CCc3ccccc3)c3[nH]c4ccc(OC)cc4c3CCN2C1=O (stereo partly specified)	10.0	3.9	·	33.7	14.3	·
COc1ccccc1NC(=O)COC(=O)c1c[nH]c(=O)[nH]c1=O	-2.7	-3.5	4.1	8.0	-4.0	·
CSc1ccc(C(=S)N2CCCC2)cc1	59.2*	11.3	3.0	-8.0	-2.0	2.9
O=C(CC(=O)c1ccccn1)c1ccccc1	·	-10.9	·	·	·	·
CCCCOc1ccc(CSCCNC(=S)Nc2ccccc2)cc1	42.3*	-20.9	-7.2	33.8	33.2	-0.4
CC(=O)c1ccc(N2CCN(C(=O)c3ccc4[nH]c(C)c(C)c4c3)CC2)cc1	29.2	-20.6	26.1	30.5	22.7	·
CCOC(=O)Nc1cccc(OCC(=O)Nc2ccc3c(c2)CCC3)c1	49.2*	·	23.0	29.3	-24.5	2.7
CC(C)C(=O)N(c1ccc2oc(=O)sc2c1)S(=O)(=O)c1cccs1	8.6	-2.9	-37.6	21.5	11.8	·
C/C(=N\NC(=S)NC1CCCCC1)c1ccc(O)cc1	48.9*	·	9.7	39.7	32.5	41.9*
CCOC(=O)N1CCN(C(=O)CN(C2CCCCC2)S(=O)(=O)c2c(C)cc(C)cc2C)CC1	40.8*	·	-15.7	41.7	23.7	27.7
Cc1ccc(NC(=S)Nc2ccc(OC(F)F)c(Cl)c2)cc1F	41.8*	12.2	-1.3	40.5	37.0	35.7*
O=Cc1c[nH]c2ccc(C(=O)c3ccccc3)cc12	-0.5	7.7	-18.0	7.2	-11.3	·
CCC1CCCCN1C(=O)CSc1nnc2nc(C)cc(C)n12 (stereo unspecified)	42.5*	-23.3	3.3	3.2	0.8	-13.7
CCCN(CC(=O)Nc1ccccc1C)C(=O)c1cccc(S(=O)(=O)N2CCN(c3ccccc3)CC2)c1	12.4	·	6.9	16.2	-2.2	·
CCn1cc(Br)c(C(=O)Nc2ccc(Cl)c(Cl)c2)n1	61.8*	-57.4	·	24.3	38.0	45.2*
CC(=O)N1CC(=O)N(Cc2ccccc2)/C(=C/c2ccccc2)C1=O	43.8*	8.5	-3.5	48.2	38.4	40.4*
Cc1ccsc1CN(C)CC(=O)Nc1ccccc1C(=O)NC1CC1	8.4	·	-18.1	9.2	8.0	·
CC[C@H]1C=C[C@@H](C(C(=O)OC)C(=O)OC)CN1C(C)=O	·	-2.1	·	·	·	·
CCn1c(Cc2ccccc2)nnc1SCC(=O)Nc1ccc(N2CCOCC2)c(Cl)c1	1.5	11.9	-16.4	1.3	17.5	·
